# Results from the supplement of paper PMC3334620.
# Whole data set: some 33,000 sequences, median “E-score (-0.5 to 0.5)” near -0.012, cut for the highest 2% near 0.29. The sample as a whole holds a higher share of the highest values than the screen did.
# Target: T1, Ybr033w (UniProt P38073)
# T1 sequence: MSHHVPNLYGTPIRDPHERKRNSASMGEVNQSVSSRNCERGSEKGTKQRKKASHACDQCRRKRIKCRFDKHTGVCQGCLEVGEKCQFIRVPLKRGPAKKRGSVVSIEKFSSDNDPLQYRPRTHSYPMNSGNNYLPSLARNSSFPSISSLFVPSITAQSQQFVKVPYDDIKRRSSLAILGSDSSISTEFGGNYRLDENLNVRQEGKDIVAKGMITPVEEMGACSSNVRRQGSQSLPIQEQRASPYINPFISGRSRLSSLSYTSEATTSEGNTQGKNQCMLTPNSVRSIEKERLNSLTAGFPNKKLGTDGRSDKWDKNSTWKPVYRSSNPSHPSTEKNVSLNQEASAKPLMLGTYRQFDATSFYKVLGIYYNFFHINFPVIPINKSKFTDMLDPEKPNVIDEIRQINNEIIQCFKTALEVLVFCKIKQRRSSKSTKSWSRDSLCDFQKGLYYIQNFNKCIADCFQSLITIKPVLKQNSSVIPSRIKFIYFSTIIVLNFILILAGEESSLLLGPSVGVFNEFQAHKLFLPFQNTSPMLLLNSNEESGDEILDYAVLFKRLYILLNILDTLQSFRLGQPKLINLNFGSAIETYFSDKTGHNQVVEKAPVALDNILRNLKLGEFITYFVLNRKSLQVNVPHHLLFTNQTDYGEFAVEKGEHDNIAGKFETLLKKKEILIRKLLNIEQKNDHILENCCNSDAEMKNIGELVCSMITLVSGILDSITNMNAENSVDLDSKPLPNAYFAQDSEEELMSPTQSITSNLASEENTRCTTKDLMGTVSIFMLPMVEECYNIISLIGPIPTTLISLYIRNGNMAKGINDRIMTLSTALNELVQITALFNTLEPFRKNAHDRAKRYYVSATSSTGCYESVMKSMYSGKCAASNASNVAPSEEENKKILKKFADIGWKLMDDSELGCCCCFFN
# Test: PBM E-score (8-mer binding enrichment) (E-score (-0.5 to 0.5)); higher = stronger / more preferred TF binding
# Details: protein concentration: 200 nM; construct: GST-full length
# Method: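 Universal 'all 10-mer' protein binding microarrays (Agilent AMADID 015681) probed with GST-tagged S. cerevisiae TFs (full-length or DBD) made by in vitro transcription/translation (PURExpress), about 100-200 nM. Bound TF was detected with fluorescent anti-GST. Each ungapped 8-mer (which stands for itself and its reverse complement) is scored by the PBM enrichment score (E-score), a modified Wilcoxon-Mann-Whitney statistic from -0.5 to +0.5, computed with the Universal PBM Analysis Suite. Scale: above 0.35 generally sequence-specific binding.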
row,Sequence,PBM E-score
1,CGTTCTGC,0.0161
2,CAAGTGGC,0.0512
3,TATTAACA,0.291
4,AAAATTTA,0.269
5,GAGAGTCA,-0.0369
6,AAATATAA,0.305
7,AGCCCAGC,-0.2
8,ACAAGTTA,0.185
9,CAGGGTAC,-0.158
10,AATTTACG,0.232
11,ATCATTAA,0.313
12,ATAAAATA,0.344
13,CCTCCTAC,-0.107
14,CCGCTTGA,-0.162
15,CATTCTCC,0.0353
16,ATTCTCCC,0.14
17,AGTAGTAT,0.185
18,ATTATGTA,0.312
19,AAAGTTAC,0.224
20,CTGGAGAA,-0.115
21,ACTCTTCC,-0.0223
22,ATAGCGGC,-0.106
23,AACAAACA,0.193
24,CTAAAAAA,0.267
25,ACTAACGG,-0.0153

row,Sequence,PBM E-score
1,TAATCCGA,0.326
2,AGGATACT,-0.0125
3,GAAATATC,0.231
4,ATAATCAG,0.092
5,GGCCATTA,0.0667
6,CTAAAGAA,0.0669
7,AGATAAAC,0.216
8,AAATTCCG,0.309
9,CACTGGGA,-0.0293
10,TATGGCAA,-0.151
11,GCGGAAAC,-0.191
12,CATTATCG,0.0618
13,ACTATTTA,0.235
14,GTACCATA,0.00958
15,TAAAATTA,0.288
16,CGGACACA,-0.152
17,AACATATA,0.298
18,CGAGAGCA,-0.0204
19,CACAGCCA,-0.174
20,GAAAGTTC,-0.0203
21,CGTTAAAA,-0.0301
22,AGCTGGTA,-0.142
23,ATAGCTGG,-0.0109
24,AAAAATTA,0.302
25,ATTTTTTC,0.316

row,Sequence,PBM E-score
1,AACAAGAT,0.221
2,GCATAGCA,0.0192
3,CGGAAAGA,-0.0353
4,GGTTAAGA,0.0725
5,ACTGCACC,-0.018
6,ATTTTATC,0.325
7,TATTTAAA,0.301
8,AAGAATGC,0.142
9,ACTGGCCC,0.0468
10,AATGCGAT,-0.0207
11,AAGTATAG,0.12
12,AATATAAA,0.344
13,AAAATATA,0.28
14,CCAAGCTC,-0.0526
15,GAACATCC,0.303
16,CGTGAACA,0.00947
17,CATCTATA,0.188
18,AATAATAT,0.388
19,CGGAATTA,0.407
20,ATAACAAA,0.29
21,ACCATCAT,0.0599
22,TCAGAGCA,-0.114
23,CGCCCAGA,-0.174
24,AAAATGGT,0.319
25,ATAAGGAC,-0.0427

row,Sequence,PBM E-score
1,AGGAAGAC,-0.214
2,AATTGATG,0.309
3,ATTCACAG,0.0908
4,TCCTTTAA,0.132
5,GACCTATC,-0.0417
6,ATAATTAA,0.414
7,AGAGTAAA,0.0304
8,CATGTAAG,-0.0133
9,ATGCGACA,0.0689
10,AACAAGGA,0.12
11,GGAGGGAC,-0.188
12,CATGAGGA,0.0386
13,TCGAACAA,0.138
14,ACAATAAC,0.246
15,TAAATAGA,0.0889
16,ACGGCTTG,-0.0473
17,ATAAAAGG,-0.0365
18,ATTATATG,0.289
19,CATTAAAA,0.319
20,TCACTGGA,0.00252
21,GAAAGTAC,0.0791
22,AGCAAAAC,0.0585
23,GTGTGTGA,0.0756
24,ATTATCGG,0.0549
25,ATAAATAT,0.396

row,Sequence,PBM E-score
1,GGGTGAAA,0.0993
2,TATTTACA,0.21
3,ACATTCCC,0.0614
4,CGTATAGC,-0.0573
5,CAATATCA,0.171
6,AGTACAAG,0.0813
7,GGATATTA,0.144
8,ACGGTATG,-0.0502
9,AATATACA,0.316
10,AGTATTGC,0.169
11,GGACACAA,0.163
12,CTAACGAA,0.0607
13,ACCTCAGG,-0.12
14,ATTACAGG,0.326
15,GATTTCAA,0.174
16,AATATCAA,0.233
17,ATATTGAT,0.39
18,CACAAATG,0.0361
19,CCAAAAAC,0.132
20,CTTGATCC,0.0221
21,AGTTATGA,0.0811
22,CGGATTAG,-0.0597
23,AAAAGCCC,-0.113
24,TAGGTGCA,-0.0741
25,ATCTACTA,0.324

row,Sequence,PBM E-score
1,GAGAGGTA,-0.223
2,AAAGTTAA,0.323
3,ATACCTAT,0.102
4,GACAAATC,0.24
5,AGTCTGTC,-0.0266
6,TGATTAAA,0.27
7,TCACACGA,-0.00326
8,TGAAGGAA,0.211
9,AATGTGAT,0.15
10,TAACGATA,0.292
11,CAAGAACA,0.0281
12,AACTTAAA,0.237
13,ATAAACAA,0.326
14,CAATAAGC,0.0395
15,ATTTAGTC,0.0709
16,AAGCCATA,0.0179
17,AGTATTCA,0.142
18,CGTATAAC,0.0815
19,AGAACAAC,0.0473
20,CATTGTAC,0.0182
21,CAATTTCC,0.195
22,CTGCGGTC,-0.262
23,TGGATACA,0.0503
24,TAAATTTA,0.289
25,CTAATATC,0.196

row,Sequence,PBM E-score
1,TATTTGGA,0.082
2,TTAACGAA,0.296
3,ACAGCCTG,-0.0521
4,AATTATCG,0.308
5,CCAATTAA,0.215
6,CGTTCTTC,0.0897
7,AGCACTAT,0.0398
8,AATCGAAG,0.108
9,AAATTTAA,0.29
10,GGGAAAAA,0.453
11,ATTAAACA,0.312
12,CTCACGGC,-0.261
13,CACAATCG,0.0764
14,AGGTCTGC,-0.104
15,GTTCGAAC,0.209
16,AACAACTA,0.147
17,CGGAAATA,0.433
18,ATTCTGAA,0.187
19,AATAATCA,0.234
20,CTTTTCCC,0.0333
21,AATAAAGA,0.267
22,AAATTTGT,0.303
23,AGGATTTA,0.228
24,CTGGCAGA,-0.00651
